{"source": "PubChem BioAssay (NCI)", "note": "Compounds without any hit were thinned out: in the full panel of roughly 79,000, 15% have a hit. Unmarked numbers belong to inactive results. Activity calls are given as the source filed them. No stated cut-off is given here; in the data, active means growth inhibition above about 70%; inactive means the rest."}
{"assay": "NCI Yeast Anticancer Drug Screen. Data for the mlh1 rad18 strain (AID 175)", "conditions": "S. cerevisiae mlh1 rad18 strain growth inhibition; at 5.0 µM (retest, dose inferred, filed as 0.5); hits give high values", "outline": "(§1)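 A repair-deficient yeast strain is exposed to test compound, and growth is scored relative to vehicle-treated controls.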"}
{"smiles": "Cc1[nH]nc(C(=O)N(C)C)c1N=NN(C)C", "growth inhibition": "-105%"}
{"smiles": "CSc1c(S(C)=O)c2ccccc2n1C", "note": "(stereo not drawn)", "growth inhibition": "27%"}
{"smiles": "CN(C)c1ccc(C=Nc2cnc3ccccc3c2)cc1", "growth inhibition": "0%"}
{"smiles": "CCCCCCCCCCCCCCCc1nc(SCC(=O)O)n[nH]1", "growth inhibition": "9%"}
{"smiles": "Cc1ccc(S(=O)(=O)Oc2c([N+](=O)[O-])cc(C)cc2[N+](=O)[O-])cc1", "growth inhibition": "17%"}
{"smiles": "CCOC(=O)c1c(Cl)nnc(-c2ccccc2)c1-c1ccccc1", "growth inhibition": "-1%"}
{"smiles": "Cc1cc(O)c(C=NC(=S)C(N)=S)c(=O)o1", "growth inhibition": "17%"}
{"smiles": "C/C(=N\\NC(=S)NC(C)(C)C)c1ccccn1", "growth inhibition": "38%"}
{"smiles": "S=C(Nc1ccc(Br)c(Cl)c1)SCc1ccc2c(c1)OCO2", "growth inhibition": "44%"}
{"smiles": "CC(=O)Nc1ccc(S(=O)(=O)N/N=C/c2cc(I)cc([N+](=O)[O-])c2O)cc1", "growth inhibition": "12%"}
{"smiles": "CCCC(O)CNCc1ccc(N(C)C)cc1", "note": "(stereo not drawn)", "growth inhibition": "-17%"}
{"smiles": "CC(=O)Nc1nnc(-c2coc3ccccc3c2=O)s1", "growth inhibition": "2%"}
{"smiles": "COc1ccc(CSC(=S)Nc2ccc(Cl)c(C(F)(F)F)c2)cc1", "growth inhibition": "17%"}
{"smiles": "CC(=O)Sc1ccc(Br)cc1", "growth inhibition": "-2%"}
{"smiles": "O=C(CNc1cccc(Cl)c1)Nn1c(-c2ccccc2)nc2ccccc2c1=O", "growth inhibition": "4%"}
{"smiles": "Cc1ccc(S(=O)(=O)c2cc(O)c(O)c3ccc(Br)cc23)cc1", "growth inhibition": "9%"}
{"smiles": "Fc1cccc2c1cc1ccc3cccc4ccc2c1c34", "growth inhibition": "-5%"}
{"smiles": "COC1=C(/C(=N/Nc2ccc([N+](=O)[O-])cc2[N+](=O)[O-])c2ccccc2)COC1=O", "growth inhibition": "3%"}
{"smiles": "CCOC(=O)c1cnccc1CC1(C#N)c2ccccc2C=CN1C(=O)c1ccccc1", "note": "(stereo not drawn)", "growth inhibition": "3%"}
{"smiles": "CCCCNc1ccc(-c2c(N)nc(N)nc2CC)cc1[N+](=O)[O-]", "growth inhibition": "-9%"}
{"smiles": "O=C(NC1CCN(Cc2ccccc2)CC1)c1cccc(I)c1", "growth inhibition": "73% (active)"}
{"smiles": "O/N=C1/CC2CCCc3ccc4cccc1c4c32", "note": "(stereo not drawn)", "growth inhibition": "-26%"}
{"smiles": "CC(C)c1cc(O)c2c(c1O)C1CC3C(C)(C)CCC[C@]23C(=O)O1", "note": "(stereo partly drawn)", "growth inhibition": "3%"}
{"assay": "NCI Yeast Anticancer Drug Screen. Data for the mlh1 rad18 strain (AID 175)", "conditions": "S. cerevisiae mlh1 rad18 strain growth inhibition; at 50.0 µM (retest, dose inferred, filed as 5.0); hits give high values", "outline": "as §1"}
{"smiles": "Oc1ccccc1N=CC1CCCCC1", "growth inhibition": "20%"}
{"smiles": "CC(O[Si](c1ccccc1)(c1ccccc1)C(C)(C)C)[C@H](NC(=O)OC(C)(C)C)C(=O)O[Si](c1ccccc1)(c1ccccc1)C(C)(C)C", "note": "(stereo partly drawn)", "growth inhibition": "99% (active)"}
{"smiles": "Cn1c(=O)c2c3oc(=O)cc(O)c3c(=O)n3c4ccccc4n(c1=O)c23", "growth inhibition": "92% (active)"}
{"smiles": "CCCCCCCCCCCCCCC(O)C(=O)O", "note": "(stereo not drawn)", "growth inhibition": "-27%"}
{"smiles": "O=[N+]([O-])c1cc(I)cc(/C=N/NS(=O)(=O)c2ccc(F)cc2)c1O", "growth inhibition": "45%"}
{"smiles": "CCC/C=C1/OC(=O)C2=C[C@H]3CC[C@]21[C@]1(OC(=O)C2=C1CCC=C2)[C@H]3CCC", "growth inhibition": "95% (active)"}
{"smiles": "C=C(CC)C[C@@H]1C[C@]2(C(=O)OC)c3[nH]c4ccccc4c3CCN2C1=O", "growth inhibition": "96% (active)"}
{"smiles": "Cc1ccc(N2C(=O)C(Cl)=C(Cl)C2=O)cc1", "growth inhibition": "100% (active)"}
{"smiles": "COc1cc2c(cc1O)CCCCC2", "growth inhibition": "3%"}
{"smiles": "CC(C)Cc1cc(O)cc2ccccc12", "growth inhibition": "98% (active)"}
{"smiles": "CCN(CC)Cc1cc(Nc2c3ccccc3nc3c4ccccc4n(C)c23)ccc1O", "growth inhibition": "0%"}
{"smiles": "CC(=O)Nc1ccc(-c2csc(Nc3ccnc4cc(Cl)ccc34)n2)cc1", "growth inhibition": "27%"}
{"smiles": "NNc1ccccc1F", "growth inhibition": "95% (active)"}
{"smiles": "O=C(O)C1(Cc2ccc3c(c2)CCC3)Cc2ccccc2C1=O", "note": "(stereo not drawn)", "growth inhibition": "1%"}
{"smiles": "c1cc2cc(Cc3ccc4[nH]ccc4c3)ccc2[nH]1", "growth inhibition": "41%"}
{"smiles": "COc1cc(C(c2cc3c(cc2O)OCO3)N2CCOCC2)ccc1O", "note": "(stereo not drawn)", "growth inhibition": "34%"}
{"smiles": "Cc1c(N)nc(C2CC(=O)N2CC(N)C(N)=O)nc1C(=O)NC(C(=O)NC(C)C(O)C(C)C(=O)NC(C(=O)NCCc1nc(-c2nc(C(=O)NCCNCC(C)O)cs2)cs1)C(C)O)C(OC1OC(CO)C(O)C(O)C1OC1OC(CO)C(O)C(OC(N)=O)C1O)c1cnc[nH]1", "note": "(stereo not drawn)", "growth inhibition": "98% (active)"}
{"smiles": "Cc1[nH]nc(C(=O)N(C)C)c1N=NN(C)C", "growth inhibition": "90% (active)"}
{"smiles": "CSc1c(S(C)=O)c2ccccc2n1C", "note": "(stereo not drawn)", "growth inhibition": "20%"}
{"smiles": "CN(C)c1ccc(C=Nc2cnc3ccccc3c2)cc1", "growth inhibition": "10%"}
{"smiles": "CCCCCCCCCCCCCCCc1nc(SCC(=O)O)n[nH]1", "growth inhibition": "71% (active)"}
{"smiles": "Cc1ccc(S(=O)(=O)Oc2c([N+](=O)[O-])cc(C)cc2[N+](=O)[O-])cc1", "growth inhibition": "59%"}
{"smiles": "CCOC(=O)c1c(Cl)nnc(-c2ccccc2)c1-c1ccccc1", "growth inhibition": "98% (active)"}
{"smiles": "Cc1cc(O)c(C=NC(=S)C(N)=S)c(=O)o1", "growth inhibition": "42%"}
{"smiles": "C/C(=N\\NC(=S)NC(C)(C)C)c1ccccn1", "growth inhibition": "98% (active)"}
{"smiles": "S=C(Nc1ccc(Br)c(Cl)c1)SCc1ccc2c(c1)OCO2", "growth inhibition": "97% (active)"}
{"smiles": "CC(=O)Nc1ccc(S(=O)(=O)N/N=C/c2cc(I)cc([N+](=O)[O-])c2O)cc1", "growth inhibition": "72% (active)"}
{"smiles": "CCCC(O)CNCc1ccc(N(C)C)cc1", "note": "(stereo not drawn)", "growth inhibition": "16%"}
{"smiles": "CC(=O)Nc1nnc(-c2coc3ccccc3c2=O)s1", "growth inhibition": "-4%"}
{"smiles": "COc1ccc(CSC(=S)Nc2ccc(Cl)c(C(F)(F)F)c2)cc1", "growth inhibition": "21%"}
{"smiles": "CC(=O)Sc1ccc(Br)cc1", "growth inhibition": "76% (active)"}
{"smiles": "O=C(CNc1cccc(Cl)c1)Nn1c(-c2ccccc2)nc2ccccc2c1=O", "growth inhibition": "86% (active)"}
{"smiles": "Cc1ccc(S(=O)(=O)c2cc(O)c(O)c3ccc(Br)cc23)cc1", "growth inhibition": "97% (active)"}
{"smiles": "Fc1cccc2c1cc1ccc3cccc4ccc2c1c34", "growth inhibition": "-6%"}
{"smiles": "COC1=C(/C(=N/Nc2ccc([N+](=O)[O-])cc2[N+](=O)[O-])c2ccccc2)COC1=O", "growth inhibition": "-6%"}
{"smiles": "CCOC(=O)c1cnccc1CC1(C#N)c2ccccc2C=CN1C(=O)c1ccccc1", "note": "(stereo not drawn)", "growth inhibition": "67%"}
{"smiles": "CCCCNc1ccc(-c2c(N)nc(N)nc2CC)cc1[N+](=O)[O-]", "growth inhibition": "-16%"}
{"smiles": "O=C(NC1CCN(Cc2ccccc2)CC1)c1cccc(I)c1", "growth inhibition": "59%"}
{"smiles": "O/N=C1/CC2CCCc3ccc4cccc1c4c32", "note": "(stereo not drawn)", "growth inhibition": "3%"}
{"smiles": "CC(C)c1cc(O)c2c(c1O)C1CC3C(C)(C)CCC[C@]23C(=O)O1", "note": "(stereo partly drawn)", "growth inhibition": "68%"}
